Reference: PubChem BioAssay AID1460 (National Center for Advancing Translational Sciences (NCATS), 2008)
The whole screen tested about 270,000 compounds, of which about 5,800 (2.1%) were called active. Roughly 16% stayed inconclusive and do not appear here. Only a selection was taken, and actives are over-represented in it overall. Unmarked numbers belong to inactive results. Calls follow the shape of the dose curve; as a rule, active = well fitted inhibition curve with a large enough effect; inconclusive = small, poorly fitted or top-dose-only effect; inactive = flat fitted curve, though single readings scatter.

Biological target: Microtubule-associated protein tau (Homo sapiens) (UniProt P10636)
Test: qHTS for Inhibitors of Tau Fibril Formation, Thioflavin T Binding; also: nearly all actives have a fitted effect of over 55% in size
Settings: recombinant tau K18 P301L (four-repeat tau fragment), heparin-induced fibrillization, ThT fluorescence; series mostly up to 57.4 µM; activity, negative = inhibition: at the top concentration
Outline: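 Recombinant human tau K18 fragment […] carrying P301L, 15 uM unlabeled plus 0.24 uM Alexa 594-labeled, was fibrillized with 20 uM heparin in 100 mM sodium acetate pH 7 for 6 hr at 37 C; 30 uM ThT fluorescence read after 1 hr.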
% is scaled to controls: 0 for no effect and ±100 for the full control effect; potency is read from the fitted curve at half-maximal effect.

Microtubule-associated protein tau (Homo sapiens), sequence (P10636 561-689 P618L limits assumed): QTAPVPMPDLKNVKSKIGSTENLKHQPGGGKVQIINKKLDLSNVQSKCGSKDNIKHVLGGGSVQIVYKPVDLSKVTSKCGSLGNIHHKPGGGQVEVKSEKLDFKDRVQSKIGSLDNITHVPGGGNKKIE

Row | Compound | activity, negative = inhibition | Potency
1 | COc1ccc(/C(O)=C2/C(=O)C(=O)N(c3nc(C)c(C)s3)C2c2ccco2)cc1 (stereo not given) | -17.4% | 
2 | O=C(N/N=C/c1ccc2c(c1)OCO2)C(=O)N1CCCC1 | -6.29% | 
3 | CN1/C(=c2/s/c(=C3/C(=O)N(c4ccccc4)NC3=Nc3ccccc3)n(C)c2=O)C(C)(C)c2ccccc21 |  | 7.94 µM (active)
4 | Cc1ccc(N(CC(=O)NCc2ccc(Cl)cc2)S(=O)(=O)N(C)C)cc1 | 2.93% | 
5 | CCn1cc2nc(SCc3ccccc3Cl)n(CCc3ccccc3)c(=O)c2n1 | -12.5% | 
6 | COc1ccc(/C=C/C(=O)c2ccc(OC)cc2O)cc1 |  | 5.01 µM (active)
7 | Cc1cc(C)cc(NC(=O)Cn2nc(N3CCN(c4ccccc4)CC3)ccc2=O)c1 | -11.4% | 
8 | CCS(=O)(=O)N1CCc2cc(C(=O)NCc3ccc(OC)cc3)ccc21 | -4.87% | 
9 | Cc1cccc(C(=O)Nc2nnc(Cc3c[nH]c4ccccc34)s2)c1 | -17.2% | 
10 | O=c1cc(-c2ccccc2)nc(N2CCCCC2)[nH]1 | 0.526% | 
11 | CCN(CC)c1ccc(NC(=O)CN2C(=O)c3cccnc3Oc3ccc(Cl)cc32)c(C)c1 | -3.19% | 
12 | CCCS(=O)(=O)c1ncc(Cl)c(C(=O)Nc2scc(-c3ccccc3)c2C(=O)OCC)n1 |  | 7.94 µM (active)
13 | Cc1ccc2nc(COc3cccc(NC(=O)c4cccc(Cl)c4)c3)cc(=O)n2c1 | -0.872% | 
14 | COc1ccc(NC(C)=O)cc1NC(=O)CN1CCN(c2ccc(F)cc2)CC1 | -3.85% | 
15 | CCCCNC(=O)C(=O)c1ccccc1NC(C)=O | 0.0865% | 
16 | CCc1ccccc1NC(=O)Cn1c(=O)n(-c2cccc(C)c2)c(=O)c2c1c1cc(OC)ccc1n2C | 9.95% | 
17 | CC(C)c1ccc(NS(=O)(=O)c2ccc3[nH]cc(C(=O)NC4CCCC4)c(=O)c3c2)cc1 | 9.63% | 
18 | CCc1ccc2nc3sc(C(=O)Nc4nnc(CC)s4)c(N)c3cc2c1 |  | 3.98 µM (active)
19 | CCc1ccccc1NC(=O)CSc1nnc(-c2ccccc2)c(-c2ccccc2)n1 | -10.8% | 
20 | Cc1ccc(C(=O)N2CCc3cc(CNC(=O)c4ccc(Br)cc4)ccc32)cc1 | -15.5% | 
21 | C#CCOc1ccc(C2CC(=O)Nc3c2c(C)nn3-c2nc(C)cc(C)n2)cc1 (stereo not given) | -6.86% | 
22 | CCN(CC)S(=O)(=O)c1ccc2c(c1)nc(CN(C)C(=O)Nc1ccc(Cl)cc1)n2C | 7.41% | 
23 | Cc1cccc(-c2nc(SCC(=O)Nc3cc(C)on3)c3c(=O)n(C)c(=O)n(C)c3n2)c1 | -3.19% | 
24 | Cc1ccc(C(=O)CC2(O)C(=O)N(CCc3ccccc3)c3ccc(Br)cc32)cc1 (stereo not given) | -9.21% | 
25 | Cc1ccc2c(c1)c1c(c(=O)n(-c3ccccc3)c(=O)n1CC(=O)c1ccc(Cl)cc1)n2C | 2.43% | 

Row | Compound | activity, negative = inhibition | Potency
26 | COc1ccc(NC(=O)CSc2nc3ccccc3n2CC(=O)N2CCCCC2C)cc1 (stereo not given) | 1.12% | 
27 | O=C(NC(=S)Nc1cccc2c(O)cccc12)c1cccc(Br)c1 |  | 12.6 µM (active)
28 | O=C(Nc1ccc2nc(SCC(=O)N3CCCc4ccccc43)sc2c1)c1ccc(Cl)cc1 | -9.33% | 
29 | COc1ccc2nc(Nc3nc(-c4cc5ccccc5oc4=O)cs3)sc2c1 | -4.36% | 
30 | CCc1cccc(C)c1Nc1c(-c2ccc(N(C)C)cc2)nc2ncccn12 |  | 14.1 µM (active)
31 | CC(=O)NCCC(=O)Nc1cc(S(=O)(=O)N2CCOCC2)ccc1N1CCOCC1 | 1.5% | 
32 | CNc1ccc(SC#N)cc1 |  | 12.6 µM (active)
33 | Cc1ccc(S(=O)(=O)c2ccc(Oc3ccccc3)cc2)cc1 | -5.65% | 
34 | CN(Cc1ccco1)S(=O)(=O)c1nnc(NC(=O)c2ccccc2)s1 | -2.1% | 
35 | O=[N+]([O-])c1cc([N+](=O)[O-])c2cccnc2c1O |  | 12.6 µM (active)
36 | CN1/C(=C\C(=O)c2oc3ccccc3c2N)C(C)(C)c2ccccc21 | -9.9% | 
37 | Cc1cc(C)n(-c2ccc(C(=O)O)cc2[N+](=O)[O-])n1 | 2.36% | 
38 | Cc1ccc(-c2nn3c(=O)cc(CN4CCN(S(=O)(=O)c5ccc(Cl)cc5)CC4)nc3s2)cc1 | -9.18% | 
39 | CCOc1ccc2nc(NC(=O)c3cc([N+](=O)[O-])ccc3N3CCOCC3)sc2c1 |  | 3.16 µM (active)
40 | Cc1cc(C(=O)N/N=C/c2ccc(O)c([N+](=O)[O-])c2)c(C)n1-c1ccc(F)cc1 |  | 14.1 µM (active)
41 | O=C(NCc1ccccc1)c1cccc(NC(=O)N2CCSc3ncccc32)c1 | 5.68% | 
42 | Cc1cc(NC(=O)CN2CCCC(C)C2)n(-c2nc3ccccc3s2)n1 (stereo not given) | -4.78% | 
43 | OCCC1CN(Cc2ccccc2-c2ccco2)CCN1Cc1ccsc1 (stereo not given) | -0.703% | 
44 | Cc1ccc(-c2nc(SCc3ccc(Br)cc3)n3[nH]c(=O)cc3n2)cc1 | -2.48% | 
45 | O=C(NN=C1CCC(=NNC(=O)c2cccnc2)CC1)c1cccnc1 |  | 39.8 µM (active)
46 | N#Cc1ccccc1Cn1cnc2nc3c(cc2c1=O)CCCC3 | 6.09% | 
47 | CC(=O)N(C)c1ccc(NC(=O)C(F)(F)F)cc1 | -4.07% | 
48 | COc1ccccc1C1/C(=C(/O)c2ccc(OC(C)C)cc2)C(=O)C(=O)N1c1cc(C)on1 (stereo not given) | -3.88% | 
49 | C(=N/Nc1cc(N2CCOCC2)nc(N2CCOCC2)n1)/c1ccccc1 | -7.28% | 
50 | O=C(Nc1ccc2nccnc2c1)c1ccco1 | -6.24% | 
